This note sets out measurements from PubChem BioAssay AID504834 (National Center for Advancing Translational Sciences (NCATS), 2011).

The structures appear in SMILES notation. In all, about 320,000 compounds went through this assay and about 22,000 (6.9%) were called active. About 27% were inconclusive and are not listed. Only a selection was taken, and actives are over-represented in it overall. Values without a mark were called inactive. Calls come from the whole dose curve; as a rule, active = well fitted inhibition curve with a large enough effect; inconclusive = small, poorly fitted or top-dose-only effect, or another doubt; inactive = no such curve, though single readings can be large or run the other way.
% is set by controls: 0 for no effect and ±100 for the full control effect; potency is the fitted concentration of half-maximal effect.

The nature of this assay: Primary qHTS for delayed death inhibitors of the malarial parasite plastid, 96 hour incubation. The note with it: P. falciparum luciferase reporter growth; series mostly up to 28.7 µM; activity change, negative = inhibition: at the top concentration. From the text: The goal of this screen is to discover new antimalarial compounds that act by inhibiting the development of the apicoplast in the malarial parasite Plasmodium falciparum. The biochemical processes that make this organelle essential for erythrocytic stage parasites are not well understood. However, antibiotics such as azithromycin and tetracycline, which target the apicoplast translational machinery, have a potent antimalarial effect.
We have developed a cell-based assay that measures parasite growth based on the expression of an integrated copy of a firefly luciferase reporter. To detect small molecules that cause this "delayed death" phenotype, erythrocytes infected with the luciferase-expressing parasites were incubated with compounds for either one or two generations, corresponding to 48 and 96 hours, respectively. Compounds that inhibit parasite growth in the second generation, but not the first, should be enriched in antimalarials that target the apicoplast. Growth inhibition is detected by a decrease in luciferase activity.
Assay Provider: David Fidock and Eric Ekland, Columbia University
Keywords: NIH Roadmap, MLPCN, MLI, MLSMR, qHTS, NCGC, qHTS, malaria, luciferase, viability
Four microliters of infected erythrocytes (2% hematocrit, 0.05% parasitemia final concentration) in culture medium were dispensed and the plates incubated for 96 hours at 37 C in 5% CO2. Two microliters of luciferase detection reagent was added and luminescence was detected by a ViewLux (PerkinElmer) reader.
(In qHTS, concentration-response curves come from the screen itself.)
With `C[N+](C)(CCCCCC[N+](C)(C)CCCN1C(=O)c2cccc3cccc(c23)C1=O)CCCN1C(=O)c2cccc3cccc(c23)C1=O`, the Potency is 0.233 µM (active).

As to `CC(=O)N1CCN(C(=O)C2(NC(=O)Nc3ccc(C)cc3)CCCCC2)CC1`, the “activity change, negative = inhibition” value was 363%.

In the case of `O=C(Nc1ccncc1)c1ccc(Cl)c([N+](=O)[O-])c1`, the “activity change, negative = inhibition” value was 22.6%.

`COc1ccc(Cl)cc1NS(=O)(=O)c1cccc(C(=O)NCC2CCCO2)c1` (stereo not drawn): the “activity change, negative = inhibition” value was 0.0416%.

`COCCn1c(SCC(=O)Nc2cc(Cl)ccc2OC)nc2c(c1=O)SC(C)C2` (stereo not drawn): the Potency is 3.7 µM (active).

On to `Cc1nc2sc3c(c2c(=O)n1NC(=O)CCl)CCCC3`, for which the “activity change, negative = inhibition” value was -26.3%.

As for `O=C(/C=C/c1ccccc1Cl)Nc1ccc(S(=O)(=O)Nc2ncccn2)cc1`, the “activity change, negative = inhibition” value is 5.65%.

Regarding `COc1cc(/C=C(\C#N)c2nc3ccccc3[nH]2)ccc1O`, the “activity change, negative = inhibition” value is 2.89%.

In the case of `CCCn1c(C(O)c2ccc(OCC)cc2)nc2ccccc21` (stereo not drawn), the “activity change, negative = inhibition” value is 69.5%.

As for `CCOC(=O)Cc1cc(=O)[nH]c(/N=C(\N)Nc2ccc(OC)cc2)n1`, the “activity change, negative = inhibition” value is 8%.

Take `Cc1ccc(CNC(=O)[C@@H](NC(=O)Cc2ccccc2)C(C)C)cc1`: the “activity change, negative = inhibition” value is 37.8%.

`COc1cc(C(=O)N/C(=C\c2cn(C)c3ccccc23)C(=O)N2CCOCC2)cc(OC)c1OC`: the “activity change, negative = inhibition” value was 30.2%.

With `O=C(NC1CCCC1)C(c1c(F)cccc1Cl)N(C(=O)c1csnn1)C1CC1` (stereo not drawn), the “activity change, negative = inhibition” value was -4.38%.

For `COc1ccccc1OCc1nnc(SCC(N)=O)n1-c1ccccc1`, the “activity change, negative = inhibition” value is -2.43%.

Regarding `CCOc1cc(C(=S)N2CCOCC2)ccc1O`, the Potency was 13.1 µM (active).

Regarding `CC1CCCCN1S(=O)(=O)CCNC(=O)c1ccccc1` (stereo not drawn), the “activity change, negative = inhibition” value was 8.3%.

Take `Oc1c(C=Nc2cccc3nsnc23)ccc2ccccc12`: the “activity change, negative = inhibition” value is 0%.

As to `CN1CCC[C@@H]1CCO[C@](C)(c1ccccc1)c1ccc(Cl)cc1`, the Potency was 15.1 µM (active).

Turning to `CC(=O)Nc1ccc(NC(=O)CSC2=NS(=O)(=O)c3ccccc3N2)cc1`, the “activity change, negative = inhibition” value was 66%.

As to `COc1ccc(S(=O)(=O)N2CCOCC2)c(C)c1C`, the “activity change, negative = inhibition” value is 3.7%.

As to `COCCN(Cc1ccccc1)C(=O)Cc1ccc(S(=O)(=O)N2CCOCC2)s1`, the Potency was 9.28 µM (active).

On to `COc1cccc(-c2cc(C(=O)N3CCN(c4ccccc4OC)CC3)no2)c1`, for which the “activity change, negative = inhibition” value was 218%.

For `Cc1cccn2c(=O)c3cc(C(=O)NC4CCCCC4)sc3nc12`, the “activity change, negative = inhibition” value was -22.1%.

`CC(=O)Nc1ccc(-c2nc3ccccc3o2)cc1`: the “activity change, negative = inhibition” value was -22.4%.

On to `CC(=O)Nc1ccc(C(=O)C(Cc2ccccc2)N(C)C)cc1` (stereo not drawn), for which the “activity change, negative = inhibition” value was 2.69%.

As to `O=C1N=C(N2CCCC2)S/C1=C\c1cccc(Br)c1`, the “activity change, negative = inhibition” value was -20.9%.

On to `COc1cc(C2C(C#N)=C(C)NC3=C2C(=O)CC(C)(C)C3)ccc1O` (stereo not drawn), for which the “activity change, negative = inhibition” value is -20.7%.

In the case of `O=C(COC(=O)c1ccccc1C(=O)N1CCN(c2ccccc2)CC1)NCc1ccccc1`, the “activity change, negative = inhibition” value is -13.9%.

As for `CC(=O)Nc1cccc([N+](=O)[O-])c1`, the “activity change, negative = inhibition” value is -0.229%.

For the compound `CCOC(=O)c1cc2ccccc2n1CC(=O)c1ccccc1`, the “activity change, negative = inhibition” value is -6.84%.

Take `CCOC(=O)c1cc2n(c1C)-c1ccccc1C2=O`: the Potency is 9.28 µM (active).

As to `O=S(=O)(Nc1ccccc1)c1ccc(NS(=O)(=O)c2cccs2)cc1`, the “activity change, negative = inhibition” value is 409%.

In the case of `CC(C)OCCCNC(=O)c1cc(Sc2ccc(F)cc2)nc2ccccc12`, the Potency was 3.29 µM (active).

On to `COc1ccccc1-n1c(-c2cc(-c3ccco3)[nH]n2)n[nH]c1=S`, for which the “activity change, negative = inhibition” value was 1.29%.

With `O=C(COc1nsnc1N1CCOCC1)Nc1ccccc1Cl`, the “activity change, negative = inhibition” value was 0.158%.

`CC(Oc1ccc(Br)cc1)C(=O)NC1CCCCCC1` (stereo not drawn): the “activity change, negative = inhibition” value was 52.7%.

Regarding `CC(C)Oc1ccc(CN2CCC(n3nccc3NC(=O)c3cccnc3)CC2)cc1`, the “activity change, negative = inhibition” value is -17.2%.

Regarding `O=C(c1cccc(Cl)c1)N1CCN(Cc2ccccc2)CC1`, the “activity change, negative = inhibition” value was 23.5%.

`O=C(Nc1ccccc1Cl)Nc1cccc2cccnc12`: the “activity change, negative = inhibition” value was 3.34%.

Consider `Cc1ccc(NC(=O)c2nc[nH]c2C(=O)N[C@@H](CCCCNC(=O)OC(C)(C)C)C(=O)OC(C)(C)C)cc1`, for which the Potency was 11.7 µM (active).

For `CCOc1ccc(N(CC(=O)Nc2ccccc2F)S(=O)(=O)c2c(C)[nH]c(=O)[nH]c2=O)cc1`, the “activity change, negative = inhibition” value was 10.6%.

For `O=C1C2C3C=CC(C4CC34)C2C(=O)N1/N=C/c1ccc(-c2ccccc2[N+](=O)[O-])o1` (stereo not drawn), the Potency was 13.1 µM (active).

For `O=C(CCN1C(=O)C2C3CCC(C3)C2C1=O)Nc1ccc(Cl)cc1Cl` (stereo not drawn), the Potency was 7.38 µM (active).

Turning to `O=C(c1ccco1)N1CCN(C(=O)C2CC(c3ccc(Cl)c(Cl)c3)=NO2)CC1` (stereo not drawn), the Potency was 5.86 µM (active).

For the compound `Cc1c(NC(=O)Nc2ccccc2)cccc1[N+](=O)[O-]`, the “activity change, negative = inhibition” value was 27.6%.

In the case of `CN1CCc2cc3c(cc2[C@H]1[C@@H]1OC(=O)c2c1ccc1c2OCO1)OCO3`, the “activity change, negative = inhibition” value is 14.9%.

As to `CC(C)[C@@H]1COC(c2cccc(C3=N[C@H](C(C)C)CO3)c2)=N1`, the “activity change, negative = inhibition” value was 9.17%.

As to `CC(C(=O)NC1CCCCC1)N1C(=O)c2cccc3cccc1c23` (stereo not drawn), the “activity change, negative = inhibition” value is -27.6%.

As to `CCn1c(=N)c(C(=O)NCCCOC)cc2c(=O)n3cccc(C)c3nc21`, the “activity change, negative = inhibition” value was 0%.

Take `Cc1cc(C)c(-c2csc(NC(=O)CCCc3nc4ccccc4c(=O)[nH]3)n2)c(C)c1`: the Potency is 0.329 µM (active).

For `CC12CCC(=O)N1C(C(=O)Nc1ccc(F)c(F)c1F)CS2` (stereo not drawn), the “activity change, negative = inhibition” value was 28.3%.

As for `CCCCNC(=O)CN1C(=O)NC(Cc2ccccc2)(Cc2ccccc2)C1=O`, the “activity change, negative = inhibition” value was 7.91%.

Turning to `CCc1ccc(NC(=O)COC(=O)c2cccs2)cc1`, the “activity change, negative = inhibition” value is -27.9%.

In the case of `COc1ccc(NS(=O)(=O)c2cc(NC(=O)/C=C/c3cc(OC)c(OC)c(OC)c3)ccc2N2CCCCC2)cc1`, the Potency is 2.08 µM (active).

As for `O=C(CCc1ccccc1Cl)Nc1ccc(S(=O)(=O)Nc2nccs2)cc1`, the “activity change, negative = inhibition” value is 0.156%.

In the case of `Cc1cc(N=Nc2ccc3ccccc3c2)ccc1O`, the “activity change, negative = inhibition” value was 85.3%.

In the case of `CC(=O)c1c(C)[nH]c(C(=O)N2CCN(S(=O)(=O)c3ccc(F)c(F)c3)CC2)c1C`, the “activity change, negative = inhibition” value is 2.87%.

Consider `Cc1cccc(OCC(=O)NCCNC(=O)c2cccnc2)c1`, for which the “activity change, negative = inhibition” value is -11.1%.

As for `COc1ccc(C(=O)COC(=O)Cn2cnc3c2c(=O)n(C)c(=O)n3C)c(OC)c1`, the “activity change, negative = inhibition” value was -24.7%.

`Cc1ccc(C(=O)O/N=C(\N)c2ccccn2)cc1Cl`: the “activity change, negative = inhibition” value is 11.2%.

As for `CCN1C(=O)[C@@H]2[C@@H](c3ccc(-c4cccc(Cl)c4)cc3)N3CCC[C@@]3(C(=O)OC)[C@@H]2C1=O`, the Potency is 8.28 µM (active).

As for `O=C(Cn1cnc2ccccc21)Nc1ccccc1-c1ccccc1`, the “activity change, negative = inhibition” value was -28.3%.

For `COC(=O)[C@@H](Cc1ccccc1)NC(=O)NCCc1ccccc1`, the “activity change, negative = inhibition” value is 25.5%.

For the compound `CCOC(=O)N1CCN(C(=O)CN(c2ccc(C)c(C)c2)S(=O)(=O)c2ccccc2)CC1`, the “activity change, negative = inhibition” value was 21.9%.

In the case of `COc1cccc(N(CC(=O)NCc2ccccc2)C(=O)CCC(=O)Nc2nccs2)c1`, the “activity change, negative = inhibition” value was -3.46%.

As for `Cc1ccc(COC(=O)CN2C(=O)NC3(CCCC3)C2=O)cc1`, the “activity change, negative = inhibition” value is 2.02%.

For the compound `CC(C)COc1ccc(C(=O)OCC(=O)NCCC2=CCCCC2)cc1`, the “activity change, negative = inhibition” value was -3.54%.

On to `CCn1cc(CN2CCC(C(=O)Nc3cccc(-c4cccc(Cl)c4)c3)CC2)c(C)n1`, for which the “activity change, negative = inhibition” value is 11.7%.
